Source: article PMC7819943, “Rice protein-binding microarrays: a tool to detect cis-acting elements near promoter regions in rice”
Over roughly 35,000 sequences, “fluorescence intensity (a.u.)” has its median near 10,000; the highest 2% begin near 52,000. The entries come from a sample that favours the highest values as a whole.

molecular target: T1, OsWOX13 (Oryza sativa, UniProt Q5QMM3 1-267); assay: protein-binding microarray (RPBM); PBS, 2% BSA, 51.3 ng/ul salmon testes DNA, 50 uM zinc acetate, 200 nM TF, 25 C, 1 h; high values mean tight binding; conditions: protein: recombinant; tags: N-terminal polyhistidine and DsRed monomer fusion (pET32a); label: CyDye5-dUTP incorporated in the synthesized complementary strand; 3' TTTTT single-stranded linker to array surface; dsDNA, one strand shown
T1 sequence: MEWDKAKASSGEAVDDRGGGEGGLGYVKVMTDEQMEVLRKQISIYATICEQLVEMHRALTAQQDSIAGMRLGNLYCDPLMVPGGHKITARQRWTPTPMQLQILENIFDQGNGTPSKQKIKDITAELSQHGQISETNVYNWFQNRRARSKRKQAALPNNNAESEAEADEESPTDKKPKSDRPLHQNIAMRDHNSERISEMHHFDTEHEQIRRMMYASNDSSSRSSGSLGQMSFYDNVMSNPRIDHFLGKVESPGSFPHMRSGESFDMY
Outline: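 An Axon 4000B scanner gave the binding signal as per-feature fluorescence intensity in arbitrary units. This followed washing of a custom Agilent array that had been incubated for 1 h at 25 °C with 200 nM protein in PBS, 2% BSA, salmon testes DNA and 50 µM zinc acetate. The proteins were transcription factors fused at the N-terminus to polyhistidine and DsRed, expressed in E. coli BL21-CodonPlus and purified on Ni–NTA.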

First: AATACTTGCAAATTAGCTAACTAGTTCTCCTAATTGAGCCCGGAGTCACCTAGTGCAG
Second: ATAACTAATAAATGATTGAATTAGATGAATAGGTAGTTTCCGGAGTCACCTAGTGCAG
The binding signal of the first is lower: 9350 fluorescence intensity (a.u.) for the first, 31000 fluorescence intensity (a.u.) for the second.

First: ATCTGGCAATAATTTACAATTAATTGATACCTTATTGCCTCGGAGTCACCTAGTGCAG
Second: AAGAGTTTAAATTTTAAAATGATTTTATAAGTGGTTAACCCGGAGTCACCTAGTGCAG
The binding signal of the first is higher: 54800 fluorescence intensity (a.u.) for the first, 7500 fluorescence intensity (a.u.) for the second.

First: AAATTTATAATTTTACAATAAATTTGATATTAAATTTGTACGGAGTCACCTAGTGCAG
Second: AACTTATAAATTGATTTATAAGTCTAAATAAAGAGGCACCCGGAGTCACCTAGTGCAG
The binding signal of the first is lower: 12300 fluorescence intensity (a.u.) for the first, 55800 fluorescence intensity (a.u.) for the second.

Compared with “GAACTAATTGATACATTAGCCACTTGATGAGCTCCTCTCCCGGAGTCACCTAGTGCAG”, “TGCTAACTTGAGATGAATGTCGAACTCCTAATTGCAGCTCCGGAGTCACCTAGTGCAG” is lower in binding signal: 58600 fluorescence intensity (a.u.) for the first, 3470 fluorescence intensity (a.u.) for the second.

Going from “AGGCACTAAAATAATCTAATTGATTAACTAATCGGTCACCCGGAGTCACCTAGTGCAG” to “CATGACAGCGTGCTTGGATCAACCGCTTTTGTCTTCTCCACGGAGTCACCTAGTGCAG”, the binding signal falls from 25300 fluorescence intensity (a.u.) to 3780 fluorescence intensity (a.u.).

First: ATTGATAAGCCTAATTTAGACATCAAACCAAACCAGCCCTCGGAGTCACCTAGTGCAG
Second: TTGATCATGATGATATTTAATTTGTTTAGATCACACACTACGGAGTCACCTAGTGCAG
The binding signal of the first is higher: 14300 fluorescence intensity (a.u.) for the first, 10200 fluorescence intensity (a.u.) for the second.

First: ATTCCTAAAATTATATGAATTTATGAGAAATTACGTAATGCGGAGTCACCTAGTGCAG
Second: ATGGAATCAGTAATTAACTAGAAATAAATTAATACTCCTACGGAGTCACCTAGTGCAG
The binding signal of the first is lower: 4300 fluorescence intensity (a.u.) for the first, 9880 fluorescence intensity (a.u.) for the second.

First: TGGCAATGATTTATACTTCAATCATAATTGTTTGCTTAGGCGGAGTCACCTAGTGCAG
Second: TTAGCTATCACAGACACAATCACACAACGATGGTAAAACACGGAGTCACCTAGTGCAG
The binding signal of the first is higher: 24000 fluorescence intensity (a.u.) for the first, 6740 fluorescence intensity (a.u.) for the second.

Compared with “TGTGATTGGTAATTGCCGAACTATTTGAAAATGGTGCGTGCGGAGTCACCTAGTGCAG”, “CCAAATTTGGTAATTTAGAATTTGAACTAGCGTGAGAAAACGGAGTCACCTAGTGCAG” is lower in binding signal: 62300 fluorescence intensity (a.u.) for the first, 19800 fluorescence intensity (a.u.) for the second.

Going from “GACATTAATTAATTTAAATTAACGCTCACTGTTCATCGCCCGGAGTCACCTAGTGCAG” to “ATTAATTAATTAACCTCTAACATTTAACTAATGCAGGTAACGGAGTCACCTAGTGCAG”, the binding signal falls from 65500 fluorescence intensity (a.u.) to 56900 fluorescence intensity (a.u.).

First: ATTAATTAAAATCGCGCCCAATTAATCATTTAATCCATCCCGGAGTCACCTAGTGCAG
Second: AGAATGGTGATTAACTATTGGTGTTAATTAATTTGCTGCACGGAGTCACCTAGTGCAG
The binding signal of the first is higher: 40700 fluorescence intensity (a.u.) for the first, 31000 fluorescence intensity (a.u.) for the second.

Going from “AGGGTAATTACACATTTAACCCTATTTTAAGGTCTAACTACGGAGTCACCTAGTGCAG” to “TCACTGTTATTTAATTATATATATATATATATATTCATGCCGGAGTCACCTAGTGCAG”, the binding signal falls from 18400 fluorescence intensity (a.u.) to 8880 fluorescence intensity (a.u.).

First: TTATGCATTAACAACGTAACTAATTTAATTTGATTAGTTTCGGAGTCACCTAGTGCAG
Second: ACCAATTATAAACACAAGTTAATGGGCAAATGACATGGAACGGAGTCACCTAGTGCAG
The binding signal of the first is higher: 24000 fluorescence intensity (a.u.) for the first, 11500 fluorescence intensity (a.u.) for the second.

Compared with “TTAATTTACCGGATTCAATATTCCATATTTAGAAGTCACCCGGAGTCACCTAGTGCAG”, “CATGACATCGTCATTGACCGTGTCATCGTCAAGATGGATGCGGAGTCACCTAGTGCAG” is higher in binding signal: 3350 fluorescence intensity (a.u.) for the first, 4420 fluorescence intensity (a.u.) for the second.

Compared with “AATAAAAGATTATCATATCTAAATAGAAGATATACCATCTCGGAGTCACCTAGTGCAG”, “AAACCAATTTCAATTACCAATTACTCCCTAATATTAGCTACGGAGTCACCTAGTGCAG” is higher in binding signal: 4160 fluorescence intensity (a.u.) for the first, 18900 fluorescence intensity (a.u.) for the second.

Compared with “GATCAAAAGAAATTTGCCAAATTTACTGCTTTGTGATGGGCGGAGTCACCTAGTGCAG”, “ATTGATTTTATTAAGTAACTGTGTGCTAATTAATTGTTCACGGAGTCACCTAGTGCAG” is higher in binding signal: 3610 fluorescence intensity (a.u.) for the first, 28300 fluorescence intensity (a.u.) for the second.

Compared with “ATCACCGACTAATTAATTAATTAATTAATCATCCTTGATTCGGAGTCACCTAGTGCAG”, “TTATGATTTTCATATAAATCAAATGGGACTTTAATTAATCCGGAGTCACCTAGTGCAG” is lower in binding signal: 38800 fluorescence intensity (a.u.) for the first, 11500 fluorescence intensity (a.u.) for the second.

Compared with “CATCAACATATAATTGATTAAATATTAATTATAACAAACTCGGAGTCACCTAGTGCAG”, “TAATTAATTGATTAATGACTAAACTTGGCCATCAACCGCTCGGAGTCACCTAGTGCAG” is higher in binding signal: 45700 fluorescence intensity (a.u.) for the first, 64800 fluorescence intensity (a.u.) for the second.

Compared with “GATAAGTGATTGATTAACTACTAATTTAATTATCACTGTGCGGAGTCACCTAGTGCAG”, “CATTAATTAAACTAACCCATCCATTGATTGATTATCAGTGCGGAGTCACCTAGTGCAG” is higher in binding signal: 63300 fluorescence intensity (a.u.) for the first, 63500 fluorescence intensity (a.u.) for the second.

Compared with “TGACCTAATTAATTATTTAACTAATAATAATTAGTGATTACGGAGTCACCTAGTGCAG”, “GCTCTGATTAATTTCAAACTTCGATTATGGACTAGTCAACCGGAGTCACCTAGTGCAG” is higher in binding signal: 44500 fluorescence intensity (a.u.) for the first, 53400 fluorescence intensity (a.u.) for the second.

First: CTAATTATAAACCTTAATCAGCTAAAATCCTAACCCATCACGGAGTCACCTAGTGCAG
Second: TGTTAACTAATTAAATACCCATTATCAAACATTTAATTGACGGAGTCACCTAGTGCAG
The binding signal of the first is lower: 3290 fluorescence intensity (a.u.) for the first, 22900 fluorescence intensity (a.u.) for the second.

For “ATGGACTAATTATGCTCAAAAGATTCGTCTCACGATTTACCGGAGTCACCTAGTGCAG”, the binding signal was 16800 fluorescence intensity (a.u.).
